From PubChem BioAssay
Shown are actives, neighbours in structure and some others; about 19% of the full set was active somewhere.
ELG1 repair inh: blocks ELG1-dependent DNA repair in HEK293T cells | HEK293T ELG1-luciferase reporter, luminescence, 16 h; DNA damage induced by 5-fluorouridine | Potency, µM (series often up to 46.1 µM), hits mostly inhibitors | 330,000 tested, 2.3% active; also: nearly all actives have a fitted effect of over 55% in size
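DMSO vehicle served as the neutral condition. Each well held 2,000 cells given 5-fluorouridine plus compound; after 16 hr at 37 °C/5% CO2, ONE-Glo was added and luciferase measured 30 min later.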
HT1080 IDH1KD tx: HT-1080 IDH1 knockdown cell toxicity (counter line). HT-1080 IDH1 knockdown viability, ATP luminescence, 48 h. Potency, µM (highest dose often 46.1 µM), usual class: cytotoxic. 360,000 tested, 2% active. AID 686971
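Knockdown cells (IDH1KD HT-1080) received compounds 2 h after plating at 750 cells/well and were kept 48 h at 37 °C in 5% FBS RPMI. A CellTiter-Glo luminescence read gave % activity for curve fitting.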
IL1B secr inh: inhibitors of inflammasome signaling (IL-1 beta secretion); activity change, % at 57.5 µM; THP-1 LPS/ATP IL-1B secretion, AlphaLISA, 16 h; hits give low values; 360,000 tested, 4.7% active; in the data active = activity change below about -50%; inconclusive = mostly about -30% to -49%
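Secreted IL-1B measured by AlphaLISA bead assay after 16 h compound exposure of THP-1 cells; compounds (final up to 57.5 uM) added 1 h before LPS (250 ng/mL) and ATP (1.25 mM) stimulation; lower signal means less secretion.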
TDP1 cell noCPT: qHTS for Inhibitors of human tyrosyl-DNA phosphodiesterase 1 (TDP1): qHTS in cells in absence of CPT; DT40 Tdp1-/- hTDP1 cells, no CPT, ATP luminescence, 48 h; Potency, µM (doses to about 46.2 µM), actives largely listed as inhibitors; 420,000 tested, 15% active; also: nearly all actives have a fitted effect of over 55% in size
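DT40 Tdp1-/-;hTDP1 cells, no CPT (DMSO vehicle only), 400 cells/well; compounds pin-transferred; ≥48 hr, 37 °C; CellTiter-Glo 30 min RT dark, luminescence read.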
HT1080-NT tox: kills 2HG-producing HT-1080-NT fibrosarcoma cells; HT-1080-NT fibrosarcoma viability, CellTiter-Glo ATP luminescence, 48 h; Potency, µM (highest dose often 46.1 µM), usual class: cytotoxic; 360,000 tested, 1.6% active; AID 686970;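 also: NT is the 2HG producing partner of a matched IDH1 knockdown line; nearly all actives have a fitted effect of over 55% in size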
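750 cells/well, RPMI + 5% FBS; 2 h settle, compound pin-transfer, 48 h at 37 degrees C. CellTiter-Glo 10 min RT, luminescence. Normalized to DMSO and media-only wells.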
DT40 TDP1 CPT: DT40-hTDP1 cell growth loss with CPT; Potency, µM (top dose mostly 46.2 µM), actives largely listed as inhibitors; chicken DT40 Tdp1-/-;hTDP1 cells + 20 nM CPT, ATP luminescence, 48 h; 420,000 tested, 12% active; also: nearly all actives have a fitted effect of over 55% in size
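Chicken DT40 Tdp1-/- cells stably complemented with human TDP1 were seeded at 400 cells/well in medium containing 20 nM camptothecin, exposed to pin-transferred compounds, and grown at 37 °C for at least 48 hr. Viability was read as ATP luminescence.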
Large screens that a line does not name were inactive. Unless noted, calls follow the shape of the dose curve; as a rule, active = well fitted curve in the direction sought with a large enough effect; inconclusive = small, poorly fitted or top-dose-only effect, or another doubt; inactive = no such curve, though single readings can be large; an effect the other way counts as inactive or inconclusive.

COCCCNc1ccn2nc(-c3ccc(Cl)cc3)cc2n1	TDP1 cell noCPT inconclusive, DT40 TDP1 CPT inconclusive (no result: ELG1 repair inh)
CC(C)c1csc(CN2CCCC(CNC(=O)c3cccc4ccccc34)C2)n1 (stereo not drawn)	ELG1 repair inh inconclusive, TDP1 cell noCPT inconclusive, DT40 TDP1 CPT 16µM
COc1ccccc1Nc1nnc(SCc2cc(=O)n3ccsc3n2)s1	HT1080 IDH1KD tx inconclusive, TDP1 cell noCPT 23µM, HT1080-NT tox inconclusive, DT40 TDP1 CPT inconclusive
CC(C)(C)c1ccc(NS(=O)(=O)c2ccc(N)cc2)cc1	TDP1 cell noCPT inconclusive
COc1ccc(-c2noc(C3CCCN(C(=O)c4ccccc4C)C3)n2)cc1 (stereo not drawn)	IL1B secr inh inconclusive, TDP1 cell noCPT 12µM, DT40 TDP1 CPT 16µM
Brc1ccc(CSc2ncn[nH]2)cc1	none
Cc1cc(C)cc(C(=O)NC(CC(N)=O)c2ccc(N3CCC(Br)CC3)c([N+](=O)[O-])c2)c1 (stereo not drawn)	TDP1 cell noCPT inconclusive, DT40 TDP1 CPT inconclusive
CCCC(=O)NC(C)c1nc2ccccc2n1Cc1ccccc1 (stereo not drawn)	TDP1 cell noCPT inconclusive (no result: ELG1 repair inh, HT1080 IDH1KD tx, IL1B secr inh, HT1080-NT tox)
COC(=O)[C@@]1(Cc2ccc(F)cc2)[C@H]2c3cc(C(=O)N4CCCC4)n(CC4CC4)c3C[C@H]2CN1C(=O)c1ccccc1	HT1080 IDH1KD tx inconclusive, TDP1 cell noCPT inconclusive, HT1080-NT tox inconclusive, DT40 TDP1 CPT inconclusive (no result: ELG1 repair inh)
Cc1ccc(C(c2cc(Cl)c3cccnc3c2O)N2CCN(C)CC2)cc1 (stereo not drawn)	ELG1 repair inh 16.4µM, HT1080 IDH1KD tx inconclusive, TDP1 cell noCPT inconclusive, HT1080-NT tox inconclusive, DT40 TDP1 CPT inconclusive
O=C1NC(c2ccc3c(c2)OCO3)Nc2ccccc21 (stereo not drawn)	TDP1 cell noCPT 16µM, HT1080-NT tox inconclusive, DT40 TDP1 CPT 23µM
CCOc1ccc(NC(=O)CN(c2ccc(CC)cc2)S(=O)(=O)c2c(C)noc2C)cc1	TDP1 cell noCPT 13µM, DT40 TDP1 CPT 11.6µM (no result: ELG1 repair inh, HT1080 IDH1KD tx, IL1B secr inh, HT1080-NT tox)
O=C(CSc1nc(COc2ccccc2)nc2ccccc12)NC1CCCC1	none
COC(=O)c1sc(=S)sc1C(=O)OC	HT1080 IDH1KD tx 32µM, TDP1 cell noCPT inconclusive, HT1080-NT tox inconclusive, DT40 TDP1 CPT 29µM
CCOC(=O)[C@H]1[C@H]2COc3ccc(OC)cc3[C@@H]2N2C(=O)[C@H](C)NC(=O)[C@@]12C	none
COc1ccc(NC(=O)CCCS(=O)(=O)c2nc(-c3ccc(OC)c(OC)c3)cc(C(F)(F)F)n2)cc1OC	TDP1 cell noCPT 1.6µM, DT40 TDP1 CPT 1.6µM (no result: ELG1 repair inh, HT1080 IDH1KD tx, IL1B secr inh, HT1080-NT tox)
CC1CCCN(C(=O)C2CCN(c3ncnc4c3nc3n4CCCCC3)CC2)C1 (stereo not drawn)	ELG1 repair inh inconclusive, TDP1 cell noCPT 23µM, DT40 TDP1 CPT inconclusive
O=C(NCCN1CCCC1)c1ccc(Cn2c(=S)[nH]c3cc4c(cc3c2=O)OCO4)cc1	TDP1 cell noCPT 23.1µM
Cc1cn([C@H]2C[C@H](O)[C@@H](CCC(=O)NCc3cccc4ccccc34)O2)c(=O)[nH]c1=O	none (no result: ELG1 repair inh)
CCCC(=O)NC(Nc1cccc(C(F)(F)F)c1)C(Cl)(Cl)Cl (stereo not drawn)	HT1080 IDH1KD tx inconclusive, TDP1 cell noCPT 20.6µM, HT1080-NT tox inconclusive, DT40 TDP1 CPT inconclusive
Cn1cc(CN2CCCC(C(=O)c3cc(F)ccc3F)C2)c2ccccc21 (stereo not drawn)	ELG1 repair inh inconclusive, HT1080 IDH1KD tx inconclusive, IL1B secr inh -71, TDP1 cell noCPT 16µM, HT1080-NT tox inconclusive, DT40 TDP1 CPT inconclusive
CCOc1ccc(N(CC(=O)NC(C)(C)C)S(=O)(=O)c2c(C)noc2C)cc1	none
O=C(Nc1cccc(-c2ccc(N3CCCCC3)nn2)c1)c1ccco1	ELG1 repair inh inconclusive, TDP1 cell noCPT 13µM, DT40 TDP1 CPT inconclusive
